HSF-1 act – increases HSF-1 driven luciferase reporter signal | NIH3T3-HGL HSF-1 luciferase reporter, MG132, 8 h; 100% = twice DMSO control signal | activation, % at 9 µM | 300,000 compounds, 1.7% hits | AID 504408;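 active means mean replicate activation of at least 50% with a set share of replicates each reaching 50%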;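 further: 0% = median of the neutral control wells and 100% = twice that signal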
GC-B act – GC-B (human) receptor activation | P20594 | HEK293-GC-B cells, CNP EC30, cGMP TR-FRET; 0% at EC30 CNP, 100% saturating CNP | activation, % at 10 µM | 370,000 compounds, 0.11% hits;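 active means activation at 10 µM reaching about 35% in either raw or pattern-adjusted values, limit read from the data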
GC-A act – GC-A (human) enzyme activation; P16066; HEK293 GC-A cells, cGMP TR-FRET, EC30 ANP; 0% at EC30 ANP, 100% saturating ANP; activation, % at 10 µM; 370,000 compounds, 0.14% hits; in the data active means activation above about 40%
DYRK1A inh – Dyrk1A (rat) kinase inhibition | AID 504441 | inhibition, % at 12.5 µM | ADP-Glo luminescence, NFATc1 peptide | Q63470 | 310,000 compounds, 0.43% hits; in the data active means inhibition above about 50%;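 further: plate controls were vehicle with enzyme for no effect and no enzyme for full effect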
HSF1 inhib – HSF1 inhibition | NIH3T3-HGL HSE-luciferase, MG132-induced, luminescence 8 h; active compounds read low | activity change, negative = inhibition, % at 7.5 µM (by protocol) | 300,000 compounds, 0.77% hits;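 active means more than half of replicate wells show activity change below -50%, luminescence cut by over half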;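 further: luciferase reports HSF-1 transcriptional activity via heat shock element; 0% = median of DMSO wells and -100% = zero luminescence signal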
aDG glyco up – increases alpha dystroglycan glycosylation | Pro5-aDG cells, alpha-DG glycosylation AlphaScreen (IIH6); 0% Pro5, 100% B10-LARGE cell signal | activation, % at 10 µM | 360,000 compounds, 0.22% hits | AID 624168;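 active means activation of at least 8% versus controls, or a plate z-score of at least 8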;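 further: Pro5 are CHO cells carrying HIG-tagged alpha-DG that lacks glycosylation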
Starred values were filed as active, the others as inactive. This is a sample that favours compounds with a hit; in the whole collection about 2.5% have one here.

For CCCCOc1ccc(N2CC(C(=O)NCCc3ccc(OC)c(OC)c3)CC2=O)cc1 (stereo unspecified) the results were HSF-1 act -87.2, GC-B act -2.4, GC-A act -0.5, DYRK1A inh 3.3, HSF1 inhib -82.4* and aDG glyco up 0.3.
COc1cc(OC)c(OC)cc1/C=C1\CC(C)C/C(=C\c2cc(OC)c(OC)cc2OC)C1=O (stereo unspecified) was read as HSF-1 act -25.1, GC-B act 7.0, GC-A act 49.4*, DYRK1A inh 2.3, HSF1 inhib -26.7 and aDG glyco up -0.5.
Screening O=S(=O)(Nc1ccc2c(c1)OCCO2)c1cccs1 returned HSF-1 act -65.1, GC-B act 12.0, GC-A act -2.0, DYRK1A inh -1.6, HSF1 inhib -63.2* and aDG glyco up -0.1.
`CCOC(=O)N1CCC(NC(=O)CSCc2nc(-c3ccc(OCC)cc3)oc2C)CC1` gave HSF-1 act 34.1, GC-B act 2.0, GC-A act -1.5, HSF1 inhib 19.9 and aDG glyco up 0.0.
For Cc1ccc(-c2csc3nc[nH]c(=O)c23)c(C)c1 the results were HSF-1 act 95.0*, GC-B act -0.7, GC-A act -4.1, DYRK1A inh 16.6, HSF1 inhib 45.4 and aDG glyco up -0.1.
O=C(CSc1nnc(-c2ccncc2)n1-c1ccc(F)cc1)NC(=O)NCc1ccco1 was read as HSF-1 act -8.1, GC-B act 1.1, GC-A act 0.9, DYRK1A inh 3.1, HSF1 inhib -1.9 and aDG glyco up 0.1.
For O=C(O)CSc1cccc[n+]1[O-] the results were HSF-1 act 10.0, GC-B act 4.8, GC-A act 1.2, DYRK1A inh -2.1, HSF1 inhib 0.3 and aDG glyco up -0.1.
`CCSC1(SCC)N=C(N)C2(C#N)C(c3ccccc3)NC3=C(CCC3)C12C#N` (stereo unspecified) gave HSF-1 act 29.3, GC-B act -15.4, GC-A act -25.7, DYRK1A inh 2.6, HSF1 inhib 21.3 and aDG glyco up 0.0.
`O=C(CSc1ccc2nnc(-c3ccncc3)n2n1)Nc1ccccc1F` gave HSF-1 act 7.6, GC-B act -2.6, GC-A act -1.5, DYRK1A inh -0.8, HSF1 inhib 0.5 and aDG glyco up 0.0.
For Cc1ccc(NC(=O)CCS(=O)(=O)c2ccccc2)cc1C the results were GC-B act -1.9 and GC-A act 3.1.
CC(C(=O)N1CCc2ccccc21)N1CCN(Cc2ccc(Cl)cc2)CC1 (stereo unspecified) was read as HSF-1 act 14.1, GC-B act 0.0, GC-A act 1.2, DYRK1A inh -5.0, HSF1 inhib -10.3 and aDG glyco up 0.0.
For O=C(O)CCC(=O)NCc1cn(-c2ccccc2)nc1-c1cccc(Br)c1 the results were HSF-1 act 7.4, GC-B act -1.5, GC-A act 3.7, DYRK1A inh 15.3, HSF1 inhib -2.7 and aDG glyco up 0.1.
`Cc1cc(C(=O)OCC(=O)NC(C)(C)C)c2ccccc2n1` gave HSF-1 act 12.8, GC-B act -1.3, GC-A act -0.7, DYRK1A inh 4.3, HSF1 inhib 1.2 and aDG glyco up -0.3.
For CC(=O)Oc1cccc(C(=O)Nc2ccc3c(c2)C(=O)N(CC2CCCO2)C3=O)c1 (stereo unspecified) the results were HSF-1 act 71.8*, GC-B act -1.6, GC-A act -1.5, DYRK1A inh -4.4, HSF1 inhib 37.7 and aDG glyco up 0.3.
CC1C(=NO)C(C)C(c2ccccc2)NC1c1ccccc1 (stereo unspecified) was read as HSF-1 act 4.7, GC-B act 6.6, GC-A act -0.7, DYRK1A inh -0.2, HSF1 inhib 4.5 and aDG glyco up 0.2.
O=C(Cc1cccs1)N/N=C/C=C\c1ccco1 was read as HSF-1 act 91.8*, GC-B act 2.0, GC-A act -3.5, DYRK1A inh 2.0, HSF1 inhib 64.4 and aDG glyco up -0.3.
For COC1(OC)C(/C=C/c2ccc(Cl)cc2)C(C#N)(C#N)C1(OC)OC (stereo unspecified) the results were HSF-1 act 99.2*, GC-B act -7.1, GC-A act 1.2, DYRK1A inh -1.3, HSF1 inhib 80.2 and aDG glyco up 0.8.
For Cc1cc2c(cc1S(=O)(=O)N(C)C1CCCCC1)OCC(=O)N2 the results were HSF-1 act -0.2, GC-B act 4.3, GC-A act 2.5, DYRK1A inh -0.8, HSF1 inhib -3.0 and aDG glyco up -0.2.
O=C(O)c1ccc2nc(-c3ccccc3)sc2c1 was read as HSF-1 act -57.1, GC-B act -1.8, GC-A act 4.7, DYRK1A inh 0.6, HSF1 inhib -57.9* and aDG glyco up 0.1.
For O=C(Nc1ncccn1)c1cc([N+](=O)[O-])cc([N+](=O)[O-])c1 the results were HSF-1 act -2.6, GC-B act 3.6, GC-A act -1.2, DYRK1A inh -7.1, HSF1 inhib -8.2 and aDG glyco up 0.0.
Cc1ccc(C2=NNC(c3cccc(F)c3)S2)cc1 (stereo unspecified) was read as GC-B act 2.9, GC-A act 5.8, DYRK1A inh 5.5 and aDG glyco up 0.3.
For O=C(Oc1c(-c2ccccc2Cl)oc2ccccc2c1=O)c1ccc(Cl)cc1 the results were HSF-1 act -65.1, GC-B act -11.4, GC-A act -11.6, DYRK1A inh -6.4, HSF1 inhib -54.4* and aDG glyco up 0.0.
`CCOc1ccc(C(=O)N2CCN(S(=O)(=O)c3cccs3)CC2)c(OCC)c1` gave HSF-1 act 54.3*, GC-B act 1.3, GC-A act -1.1, DYRK1A inh -1.6, HSF1 inhib 8.6 and aDG glyco up 0.0.
For Cc1cccc(N2CCN(C3C(=O)Nc4ccccc4-n4nnnc43)CC2)c1C (stereo unspecified) the results were GC-B act 3.2, GC-A act -6.2 and aDG glyco up 0.2.
For COCCN(CC(=O)Nc1ccccc1C(F)(F)F)C(=O)/C=C/c1cc(Cl)c2c(c1)OCCO2 the results were GC-B act 3.4, GC-A act -3.3, DYRK1A inh 3.3 and aDG glyco up -0.1.
Cn1c(N2CCOCC2)nc(-c2ccccc2)c1-c1ccccc1 was read as HSF-1 act -76.9, GC-B act -5.6, GC-A act 2.8, DYRK1A inh 18.9, HSF1 inhib -71.1* and aDG glyco up 0.1.

High-throughput results deposited in PubChem BioAssay by several laboratories.
